Measured values: PubChem BioAssay AID652053 (Broad Institute, 2013)
Among all 1,300 compounds or so, about 930 (72%) were called active.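 The calls were made as follows: active = fitted curve reaches 40% activation signal increase at or below the top valid tested concentration in every replicate test; inconclusive = replicate tests disagree in their calls; inactive = all replicate tests inactive, including effects opposite the expected signal rise.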 So high a share suggests a set chosen from earlier hits. The list is a sample of the results. Results with a measured potency or affinity are listed apart.

experiment: suppression of miR-122 activity, Renilla luciferase sensor – cell-based, Huh7 psiCHECK-miR122, cherry-pick, dose response (AID 652053); details: Huh7 psiCHECK-miR122 Renilla luciferase reporter, 48 h; series mostly up to 35 µM; activation (miR-122 inhibition): at the top concentration

Activation (miR-122 inhibition), inactive:
C=CCN=C1NN=C(c2ccc3c(c2)OCCO3)CS1 19.4%
CC(=O)N1N=C(c2ccccc2)CC1c1cccs1 (stereo not given) 1.31%
CCC(=O)N1[C@H](CN(C)C(C)=O)[C@@H](c2ccc(C3=CCCC3)cc2)[C@@H]1CO 3.62%
C[C@@H]1CN([C@H](C)CO)C(=O)c2cc(NC(=O)Nc3cccc4ccccc34)ccc2O[C@@H]1CN(C)C(=O)Nc1ccccc1 -12.2%
CCNc1nc(N)nc(Oc2ccc(OCCOc3ccccc3)nn2)n1 -13.6%
CCOc1ccccc1NS(=O)(=O)N(C)C -3.18%
C[C@@H]1CN([C@H](C)CO)C(=O)c2cccc(NC(=O)Nc3ccccc3)c2O[C@H]1CN(C)Cc1ccc(C(=O)Nc2ccccc2N)cc1 50%
C[C@H]1CN([C@@H](C)CO)C(=O)c2cccc(NC(=O)Nc3ccccc3)c2O[C@H]1CN(C)Cc1ccc(C(=O)Nc2ccccc2N)cc1 40%
C[C@@H]1CN([C@@H](C)CO)C(=O)c2cccc(NC(=O)Nc3ccccc3)c2O[C@H]1CN(C)Cc1ccc(C(=O)Nc2ccccc2N)cc1 11.5%
C[C@H](CO)N1C[C@H](C)[C@@H](CN(C)C(=O)NC2CCCCC2)Oc2ccc(NC(=O)Nc3cccc4ccccc34)cc2CC1=O 1.35%
CC/C(=N\NC(=O)c1ccc2c(c1)OCO2)C12CC3CC(CC(C3)C1)C2 1.6%
COc1ccc(C(=O)Oc2ccc(C(=S)N3CCOCC3)cc2)cc1 -8.09%
O=C(C(c1ccccc1)c1ccccc1)N1CCOCC1 -2.67%
COc1ccc(C(=O)Nc2nc3c(s2)CCCC3)cc1S(=O)(=O)N1CCCc2ccccc21 4.39%
COCC(=O)N(C)C[C@@H]1Oc2ncc(C#Cc3cccnc3)cc2C(=O)N([C@H](C)CO)C[C@H]1C 0.781%
C[C@H]1CN([C@@H](C)CO)C(=O)c2cc(C#CC(C)(C)O)cnc2O[C@H]1CN(C)Cc1cncnc1 -18.5% [at 30 µM]
CCCC#Cc1cnc2c(c1)C(=O)N([C@H](C)CO)C[C@H](C)[C@H](CN(C)C(=O)c1ccccc1)O2 21.1%
C[C@@H]1CN([C@H](C)CO)C(=O)Cc2cc(NC(=O)Nc3cccc4ccccc34)ccc2O[C@@H]1CN(C)C(=O)NC1CCCCC1 28.5% [at 30 µM]
O=C(NNC(=S)NC1CCCCC1)c1ccc2c(c1)OCO2 31.1%
Cc1ccc(Cl)cc1NC(=S)N(CCCN1CCOCC1)Cc1ccccn1 -1.59%
COCCn1c(C)cc(C(=O)COC(=O)c2cc3c(s2)CCC3)c1C 8.83%
O=C(OCc1ccccc1Cl)c1ccccc1C(=O)c1ccccc1 37.3%
O=C(c1ccccc1)c1ccc(-c2ccc(O)cc2)cc1 36.8%
CC(=O)Nc1ccc(S(=O)(=O)NCCc2ccc(S(N)(=O)=O)cc2)cc1 19.7%
COCC(=O)NC[C@H]1[C@H](c2ccccc2)[C@@H](CO)N1C(=O)c1ccccc1 -6.6%
C[C@H]1CN([C@@H](C)CO)C(=O)Cc2cc(NC(=O)Nc3cccc4ccccc34)ccc2O[C@@H]1CN(C)C(=O)NC1CCCCC1 -0.862%
CCC1(c2ccc(F)cc2)NC(=O)N(CC(=O)Nc2ccc(-c3nc4ccc(C)cc4s3)cc2)C1=O (stereo not given) -7.83%
COC(=O)c1sccc1NC(=S)Nc1ccc(F)cc1 3.83%
COc1ccc(CCNC(=O)COC(=O)Cn2cnc3ccccc3c2=O)cc1 -8.09%
Cc1ccc(Nc2nc(C(=O)NCc3ccco3)cs2)cc1 -0.096%
O=c1c2c(nc3nc(SCc4ccccc4)[nH]n13)CCC2 4.6%
Cc1ccc(CSc2nnc(-c3cccnc3)o2)cc1 -6.16%
CN(C[C@H]1N[C@@H](CO)[C@H]1c1ccc(-c2cccc(F)c2)cc1)S(C)(=O)=O -17%
C[C@@H]1CN([C@H](C)CO)C(=O)c2cccc(NS(=O)(=O)c3ccccc3)c2O[C@H]1CN(C)Cc1ccc(C(=O)Nc2ccccc2N)cc1 -2.83%
C[C@H]1CN([C@@H](C)CO)C(=O)c2cccc(NS(=O)(=O)c3ccccc3)c2O[C@H]1CN(C)Cc1ccc(C(=O)Nc2ccccc2N)cc1 36.4% [at 28.5 µM]
CCCCC(O)(CCCC)C(=O)NN(C(=O)OC)c1ccccc1 -6.47%
COc1ccc(C(=O)N[C@H](C(=O)Nc2nc3ccccc3[nH]2)C(C)C)cc1 15.5%
CC(=O)N1[C@H](CNC(=O)C2CC2)[C@H](c2ccc(-c3ccccc3)cc2)[C@@H]1CO 1.49%
O=C(N/N=C/c1cccc(F)c1)c1csc2c1CCCC2 -4.34%
CN1c2ccc(-c3cccc(F)c3)cc2[C@H]2[C@H](CCN2C(=O)C2CC2)[C@H]1CO 10% [at 30 µM]
CC(C)NC(=O)N1CC[C@@H]2[C@@H](CO)N(C)c3ccc(-c4cccc(F)c4)cc3[C@@H]21 15.3% [at 30 µM]
O=C(NC[C@H]1N[C@H](CO)[C@H]1c1ccccc1)c1ccccc1F 5.44%
CC(C)NC(=O)N1[C@H](CO)[C@@H]2c3ccccc3N(C(=O)c3ccccc3F)C[C@@H]21 -8.81%
C[C@@H]1CN([C@@H](C)CO)C(=O)c2cccc(NC(=O)C3CCOCC3)c2O[C@H]1CN(C)Cc1ccc2c(c1)OCO2 6.54%
C[C@@H]1CN([C@H](C)CO)C(=O)c2cccc(NC(=O)C3CCOCC3)c2O[C@@H]1CN(C)Cc1ccc2c(c1)OCO2 -9.26%
C[C@@H]1CN([C@@H](C)CO)C(=O)c2cccc(NC(=O)C3CCOCC3)c2O[C@@H]1CN(C)Cc1ccc2c(c1)OCO2 0.015%
C[C@@H]1CN([C@H](C)CO)C(=O)c2cccc(NC(=O)C3CCOCC3)c2O[C@H]1CN(C)Cc1ccc2c(c1)OCO2 4.98%
Cc1c(C(=O)Nc2ccccn2)oc2ccccc12 -5.01%
Cc1ccccc1N(C(=O)CCCC(=O)Nc1ccccn1)C(C(=O)NC1CCCC1)c1ccc(O)cc1 (stereo not given) 27.4%
O=C(NCCCN1CCN(Cc2ccccc2)CC1)c1nnc(Cc2c(F)cccc2Cl)o1 -15.8%
COC(=O)c1c(NC(C)=O)sc(Cc2ccccc2)c1C -7.43%
O=C(Nc1ccccn1)c1cccc(S(=O)(=O)N2CCOCC2)c1 -7.05%
CCC(=O)N1[C@H](CNC(=O)COC)[C@@H](c2ccc(-c3ccccc3)cc2)[C@@H]1CO -7.61%
Cc1ccc(S(=O)(=O)NCCC(=O)Oc2ccc3ccc(=O)oc3c2)cc1 -5.43%
Cc1ccc2[nH]c(CNC(=O)C3CCCCC3)cc2c1 18.1%
